High-throughput results as filed in PubChem.
In the library only some 5.4% were active in any assay of this set; here they are far more common.
SMARCA2 activ: SMARCA2 (BRM) function activators, primary screen, cell-based, luminescence, high throughput; MG213 cells, MMTV-luciferase reporter, dexamethasone, overnight; activation, % at 9.1 µM; actives 1% (n = 370,000); AID 652017, 2013; in the data active means activation above about 7.8%;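 further: 0% = vehicle wells and 100% = reference activator wells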
PfM18AAP inh: PfM18AAP inhibitors, malaria aminopeptidase, primary screen, biochemical, QFRET, recombinant enzyme; M18 aspartyl aminopeptidase (Plasmodium falciparum 3D7); AID 1822, 2009; inhibition, % at 7.35 µM; H-Glu-NHMec fluorogenic cleavage; actives 1.2% (n = 290,000);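 active means inhibition above the campaign mean inhibition over all tested compounds plus 3 SD, cut at about 28% in these data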;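 further: 0% = plate median of test compound wells and 100% = 2 mM ZnCl2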
Exocytosis inh: LAMP-1 surface exposure blockers, TALL-104 cells – cell-based, flow cytometry, MLPCN library, primary screen; inhibition, % at 10 µM; TALL-104 LAMP-1 surface exposure; cells stimulated with thapsigargin and PMA; actives 0.66% (n = 360,000); AID 651702, 2012;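 active means inhibition above about 55%, limit read from the data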
ALR H2O2 inh: inhibitors of human ALR sulfhydryl oxidase, primary screen, biochemical, H2O2 detection, HRP-luminol luminescence, single point; FAD-linked sulfhydryl oxidase ALR (Homo sapiens), P55789; purified ALR, DTT oxidation; inhibition, % (no concentration beside the values); actives 3.8% (n = 290,000); AID 485317, 2010;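 active means mean replicate inhibition above about 79%, with every replicate also reaching it, limit read from the data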
Target sequence (P55789 whole entry, looked up): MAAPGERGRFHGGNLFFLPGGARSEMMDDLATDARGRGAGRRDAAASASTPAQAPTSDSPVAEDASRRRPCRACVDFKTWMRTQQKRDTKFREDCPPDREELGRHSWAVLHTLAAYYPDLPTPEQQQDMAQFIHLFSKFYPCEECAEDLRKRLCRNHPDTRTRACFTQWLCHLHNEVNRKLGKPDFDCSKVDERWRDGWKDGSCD
MIN6 prolif: inducers of MIN6 beta-cell proliferation, primary screen, ATP luminescence, uHTS; MIN6 cells proliferation, ATPlite luminescence, 48 h; cells starved in 0.2% serum; 100% = growth in 10% serum; proliferation, % at 10 µM; actives 0.29% (n = 330,000); AID 2380, 2010;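 active means compounds whose signal lies at least 3.5 SD above the mean of all wells on their plate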;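 further: 0% = DMSO-treated cells in low-serum medium and 100% = 10% serum control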
JMJD2C inh: inhibitors of GASC-1 histone demethylase, primary screen, biochemical, fluorescence, DELFIA europium; Lysine-specific demethylase 4C (Homo sapiens), Q9H3R0; GST-JMJD2C(1-420) H3K9me3 demethylation; inhibition, % at 2.35 µM; AID 2099, 2009; actives 0.069% (n = 330,000);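 active means more than half of a compound's replicate wells show inhibition beyond 50%, single wells judged on their own value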;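 further: signal counts dimethyl H3K9 product captured on neutravidin plate; 0% = median of DMSO wells and 100% = 0.3 times that DMSO median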
Numbers without * were called inactive; · = not tested or not shown.

SMILES | SMARCA2 activ | PfM18AAP inh | Exocytosis inh | ALR H2O2 inh | MIN6 prolif | JMJD2C inh
CC(C)C(=O)OCCCN1C(=O)CCC12CCC(c1ccccc1)CC2 (configuration not stated) | 0 | · | · | · | · | ·
Cc1ccc(NC(=O)/C(C#N)=N/Nc2ccc(C(=O)O)cc2)c(C)c1 | 5 | 12 | 11 | 76* | 0 | 1
CC1CC(C)CN(C(=O)CSc2nnc(N)s2)C1 (configuration not stated) | 0 | 7 | 10 | 95* | -5 | 6
CCOC(=O)c1ccc(NC(=O)CN2C(=O)NC3(CCCCCC3)C2=O)cc1 | 0 | -10 | 0 | -7 | -3 | -3
Oc1ccccc1/C=N/n1c(COc2ccccc2)n[nH]c1=S | -2 | 28* | 3 | 6 | -1 | 3
Cc1ccccc1-c1nc(CS(=O)CC(=O)NCCN2CCN(Cc3ccccc3)CC2)c(C)o1 (configuration not stated) | -4 | -1 | 0 | 99* | 0 | 6
Nn1c(SCC(=O)Nc2ccc(Br)cn2)nnc1-c1n[nH]c2c1CCC2 | 1 | · | · | · | · | ·
Cc1ccc(NC2CCCN(C(=O)c3cccc4nccnc34)C2)cc1C (configuration not stated) | 0 | 9 | 10 | 88* | 3 | -2
COC(=O)C(CC(C)C)N(Cc1ccc(Br)cc1)S(=O)(=O)CCl (configuration not stated) | 0 | · | · | · | · | ·
C#CCN1CC(COc2ccccc2)Oc2cccc(Oc3ccc(SC)c(C)c3)c2S1(=O)=O (configuration not stated) | -4 | · | · | · | · | ·
S=c1[nH]nc(-c2ccco2)n1/N=C/c1cccc(Cl)c1Cl | -1 | 15 | 2 | 96* | -3 | -8
CC(C)=NN/C(N)=N/C(=S)Nc1ccc(C)cc1 | 5 | 29* | 0 | 72 | 2 | 10
CN(CCOc1ccccc1)C(=O)CCc1c[nH]c2ccccc12 | 0 | -4 | -10 | 96* | -2 | -3
CC(=O)C1=C(O)C(=O)N(c2ccc(Br)cn2)C1c1ccc(Br)cc1 (configuration not stated) | -2 | 2 | 6 | 97* | -2 | -4
O=C(Nc1nc2c(F)cccc2s1)C1CC1 | 0 | 3 | 0 | 7 | 1 | -2
COc1ccc(N2CCN(C(=O)c3cccc(NC4=NC5CS(=O)(=O)CC5S4)c3)CC2)cc1 (configuration not stated) | 0 | 9 | -3 | 93* | -1 | 11
COc1cc(OC)c(C(=O)C=Cc2ccc(OC)c(OC)c2)c(OC)c1 | -2 | · | 73* | · | · | ·
CCOc1ccc(-n2c(Cc3cc(=O)[nH]c(=O)[nH]3)nnc2SC(C)C(=O)OC)cc1 (configuration not stated) | 0 | -3 | 6 | 93* | 0 | -12
Clc1ccc(CSc2nnc(-c3cccs3)o2)cc1Cl | 4 | · | · | · | · | ·
COc1ccc2nc(NC(=O)Cn3cnc4c(=O)n(C)c(=O)n(C)c43)sc2c1 | 2 | -5 | 0 | · | -2 | -4
COc1ccc(C2NC(=O)NC(C)=C2[N+](=O)[O-])cc1OC (configuration not stated) | -2 | -1 | -3 | 10 | -2 | 10
COc1ccc(CNS(=O)(=O)/C=C/c2cc(C)ccc2CNC(=O)OC(C)(C)C)cc1 | -6 | · | · | · | · | ·
Cc1ccc(NC(=O)Cn2c(O)c(N=NS(=O)(=O)c3ccc(C)cc3)c3ccccc32)cc1 | -2 | 14 | 56* | 1 | 0 | -4
COc1ccc(C(=O)Nc2ccc3c(c2)nc2n3CCSC2)cc1 | 4 | 4 | -1 | 99* | -2 | 4
CCOC(=O)c1c(N)sc(C(N)=O)c1C | 0 | 2 | 1 | -1 | -3 | 0
O=C(N/N=C/c1ccc(O)cc1)c1csc2ccccc12 | 3 | 0 | -6 | 98* | -3 | 0
Nc1ccccc1C(=O)NCc1ccc(F)cc1 | -2 | -1 | 3 | -12 | 0 | 8
COC(=O)C1=C(C)N(C)C(=NCc2ccc(C(F)(F)F)cc2)NC1c1ccc(Cl)cc1 (configuration not stated) | 1 | · | · | · | · | ·
